TROY NFkB inh – blocks TROY-dependent signaling in reporter cells; Q293 LMP1-TROYcd NF-kB luciferase reporter, 4 h; inhibition, % at 10 µM; 360,000 compounds, 0.98% hits; AID 1347056;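 active = compounds whose plate-normalised and pattern-corrected inhibition of the luciferase reporter signal at the single screening dose is 50% or more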
LMP1 NFkB inh – Epstein-Barr LMP1 NF-kappaB reporter inhibition; LMP1-induced NF-kappaB luciferase reporter cells, luminescence; inhibition, % at 12.5 µM; 350,000 compounds, 0.69% hits; in the data active = inhibition above about 41%
TWEAK-Fn14 inh – inhibitors of TWEAK-Fn14 interaction signaling | TWEAK-stimulated Fn14 reporter cells, luciferase luminescence, 8 h | inhibition, % at 10 µM | 360,000 compounds, 2% hits; in the data active = inhibition above about 50%
EWS-Fli block – EWS/Fli transcriptional activity inhibition | A673 NR0B1-luciferase reporter, viability-normalised | inhibition, % at 12.6 µM | 350,000 compounds, 0.67% hits | AID 651661;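 active = mean inhibition of at least 50% after viability correction, with every replicate also passing that limit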;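 also: firefly luciferase signal divided by Alamar Blue viability fluorescence both relative to DMSO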
LGR2 antag – blocks bursicon-induced cAMP signaling via Drosophila LGR2. HEK293 LGR2, CRE-luciferase, bursicon-stimulated, 4 h. inhibition, % at 9.99 µM. 380,000 compounds, 0.35% hits. AID 720647;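 active = drop in luminescence signal, shown as inhibition above about 50% in the replicate tests, limit read from the data, passing the limit was not always enough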;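 also: agonist challenge used bursicon conditioned medium at about half maximal strength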
Large screens that a line does not name were inactive; ! = not confirmed by another sample. The list is not random: actives were taken first. Their share in the collection is about 2.5%.

C/C=C/c1ccc([C@H]2[C@@H](CO)N(C(=O)Cc3cccnc3)[C@H]2CNC(C)=O)cc1	none (no result: TROY NFkB inh, LMP1 NFkB inh, TWEAK-Fn14 inh)
CCOC(=O)c1ccc(NC(=O)C2CCN(S(=O)(=O)c3ccccc3)CC2)cc1	none
CCC(=O)N1C[C@@H](C)[C@H](OC)CN(C)C(=O)c2cc(NC(=O)Nc3cccc(F)c3)ccc2OC[C@@H]1C	none (no result: TROY NFkB inh, LMP1 NFkB inh, TWEAK-Fn14 inh)
Cc1cccc(N=C2NN=C(c3ccc4c(c3)OCCO4)CS2)c1	TROY NFkB inh 57, TWEAK-Fn14 inh 54
C[C@H]1Cn2cnc(C(=O)Nc3cccc(Cl)c3)c2C(=O)N1	TROY NFkB inh 52, TWEAK-Fn14 inh 71
O=C(COc1ccc(Cl)cc1Cl)Nc1ccc(Cl)cn1	TWEAK-Fn14 inh 54
O=C(C[C@H]1CC[C@@H](NC(=O)Nc2ccc(C(F)(F)F)cc2)[C@@H](CO)O1)NCCN1CCCC1	none (no result: TROY NFkB inh, LMP1 NFkB inh, TWEAK-Fn14 inh)
CC1CCN(C(=O)c2cc(-c3ccc4c(c3)OCO4)on2)CC1	TWEAK-Fn14 inh 53
Cc1ccc(S/C=C\C(=O)c2ccccc2)cc1	TROY NFkB inh 53, TWEAK-Fn14 inh 88
C=CC[C@@H](CC(=O)N(CCO)Cc1ccccc1)C(=O)NC[C@H](OC(=O)[C@@H](CC=C)Cc1ccc(F)cc1)c1ccccc1	TWEAK-Fn14 inh 52
Fc1cccc(Cl)c1Cn1nnc(-c2ccc3c(c2)OCO3)n1	TWEAK-Fn14 inh 54 (no result: EWS-Fli block, LGR2 antag)
C[C@H](CO)N1C[C@H](C)[C@H](CN(C)C)Oc2ccc(NS(=O)(=O)c3ccc(F)cc3)cc2C1=O	none (no result: TROY NFkB inh, LMP1 NFkB inh, TWEAK-Fn14 inh)
O=C(Nc1ccccc1)N1CCCCN2[C@H](CO)[C@H](c3ccc(C#Cc4ccccc4)cc3)[C@H]2C1	EWS-Fli block 63.3 (no result: TROY NFkB inh, LMP1 NFkB inh, TWEAK-Fn14 inh)
CCCc1nn(C)c(C(=O)Nc2ccccc2)c1Cl	TROY NFkB inh 76, TWEAK-Fn14 inh 81 (no result: EWS-Fli block)
Cc1ccc(Cl)cc1NC(=O)COC(=O)C12CC3CC(CC(C3)C1)C2	TWEAK-Fn14 inh 67! (no result: EWS-Fli block, LGR2 antag)
CC(C)NC(=O)Nc1ccc2c(c1)C(=O)N([C@H](C)CO)C[C@@H](C)[C@H](CN(C)CC1CCCCC1)OCCCC[C@H](C)O2	none (no result: TROY NFkB inh, LMP1 NFkB inh, TWEAK-Fn14 inh, EWS-Fli block)
CCCN1CNC(=S)N(Cc2ccccc2)C1	none (no result: EWS-Fli block)
C[C@H](CO)N1C[C@H](C)[C@@H](CN(C)Cc2cccnc2)Oc2ncc(C#Cc3cccnc3)cc2C1=O	none (no result: TROY NFkB inh, LMP1 NFkB inh, TWEAK-Fn14 inh)
O=C1NC(=S)SC1=Cc1ccccc1Cl	none (no result: LGR2 antag)
Cc1nn(CCc2nn[nH]n2)c2nc(-c3ccc(Br)cc3)cc(C(F)(F)F)c12	TROY NFkB inh 52.9
C=CCN1C(=O)[C@]2(O[C@H](CCO)[C@@H]([Si](C)(C)c3ccc(OC)cc3)[C@@H]2C)c2cc(N3CCCCC3=O)ccc21	none (no result: TROY NFkB inh, LMP1 NFkB inh, TWEAK-Fn14 inh, LGR2 antag)
CCOC(=O)C1=C(Cn2cnc3ccccc32)NC(=O)NC1c1cc(C)ccc1C (stereo not given)	TROY NFkB inh 51.9 (no result: EWS-Fli block)
CCCNC(=O)Nc1ccc2c(c1)C(=O)N(C)C[C@@H](OC)[C@H](C)CN(C(=O)C1CCC1)[C@H](C)CO2	none (no result: TROY NFkB inh, LMP1 NFkB inh, TWEAK-Fn14 inh)
COc1ccccc1-c1ccc2c(c1)[C@H]1[C@H](CCN1S(=O)(=O)c1cccc(C)c1)[C@H](CO)N2	none (no result: TROY NFkB inh, LMP1 NFkB inh, TWEAK-Fn14 inh)
Cc1ccc(-c2cn(-c3ccccc3)c(SCC(=O)NC3CCS(=O)(=O)C3)n2)cc1C (stereo not given)	TROY NFkB inh 51.9
CC(=O)N1CCCCN2[C@H](CO)[C@H](c3ccc(-c4cccc(C)c4)cc3)[C@@H]2C1	LGR2 antag 55 (no result: TROY NFkB inh, LMP1 NFkB inh, TWEAK-Fn14 inh)
Brc1ccc(-c2ccccc2)cc1	none
COCc1cn(CC[C@H]2CC[C@H](NC(=O)c3ccccc3)[C@H](CO)O2)nn1	none (no result: TROY NFkB inh, LMP1 NFkB inh, TWEAK-Fn14 inh)
Cc1ccc(-c2csc3ncnc(N4CCc5ccccc5C4)c23)cc1	TROY NFkB inh 58, TWEAK-Fn14 inh 78 (no result: EWS-Fli block)
CN(C)C(=S)SCC(=O)Nc1ccc(Cl)cc1Cl	EWS-Fli block 75
COc1ccc(/C=C2\COc3ccccc3C2=O)cc1OC	TWEAK-Fn14 inh 54 (no result: EWS-Fli block)
Cc1ccc(C(=O)SC2=NCCS2)cc1	TWEAK-Fn14 inh 60
COc1ccc2c(c1)sc1nc(-c3ccccc3)cn12	TROY NFkB inh 84.0, LMP1 NFkB inh 79.6, TWEAK-Fn14 inh 102.7 (no result: EWS-Fli block, LGR2 antag)
O=C(NC(=S)Nc1ccc2c(c1)OCCO2)c1ccco1	none (no result: LGR2 antag)
CCNC(=O)C[C@@H]1C=C[C@@H](NC(=O)C2CCOCC2)[C@H](CO)O1	none (no result: TROY NFkB inh, LMP1 NFkB inh, TWEAK-Fn14 inh)
S=C(NCCC(c1ccccc1)c1ccccc1)Nc1cccc(Cl)c1	TROY NFkB inh 62 (no result: EWS-Fli block, LGR2 antag)
COc1ccccc1N/N=C/c1ccc2c(c1)OCO2	TWEAK-Fn14 inh 60 (no result: LGR2 antag)
O=C(C[C@H]1C[C@H]2c3cc(NS(=O)(=O)c4ccc(F)cc4)ccc3O[C@H]2[C@@H](CO)O1)NCC(F)(F)F	none (no result: TROY NFkB inh, LMP1 NFkB inh, TWEAK-Fn14 inh)
O=C(CC(=O)Nc1ccc(Cl)cc1Cl)Nc1ccc(Cl)cc1Cl	none
Cc1ccc(C(=O)N/N=C/c2ccc(-c3cccc(C(F)(F)F)c3)o2)cn1	EWS-Fli block 50 (no result: LGR2 antag)
CC(=O)OCC(=O)Nc1ccc([N+](=O)[O-])cc1Cl	none
Cc1ccc(C(=O)NCCn2cc(SCC(=O)Nc3nnc(C)s3)c3ccccc32)cc1	TROY NFkB inh 77.2, TWEAK-Fn14 inh 90.6
Cc1ccccc1NNC(=O)C(=O)NNc1ccccc1C	none
Cn1c(CC(=O)Nc2ccccc2Cl)nnc1SCC(=O)NC1=NCCS1	none
FC(F)(F)c1cccc(CC2CN(Cc3ccccc3)Cc3ccccc3N2c2cc(Cl)cc(Cl)c2)c1 (stereo not given)	TWEAK-Fn14 inh 91, EWS-Fli block 76, LGR2 antag 102
COc1ccccc1CCn1cnc(-c2ccc(F)cc2)c1CC(C)C	none (no result: TROY NFkB inh, LMP1 NFkB inh, TWEAK-Fn14 inh)
COc1ccc(-c2coc3c(C(=O)Nc4cc(OC)c(OC)c(OC)c4)cccc23)c(C)c1	TROY NFkB inh 63, TWEAK-Fn14 inh 93, LGR2 antag 58 (no result: LMP1 NFkB inh)

Screening results as filed in PubChem.
